# Assay outcomes (PubChem BioAssay)
# Most compounds without a hit are left out; they make up all but 1.5% or so of the library.
# TCR act – activates T cell receptor signaling. primary human leukocytes, anti-CD3, IL-2 HTRF, 48 h. Potency, µM (titrated, usually from 9.22 µM), hits mostly activators. 330,000 tested, under 10 active
#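 Compounds are tested in HTS on primary human leukocytes co-incubated with a-CD3 beads for 48 hr. IL-2 output is measured by time-resolved FRET.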
# BRCA1 expr act – activators of BRCA1 expression; MCF7-BRCA1-FFLuc reporter, luminescence, 48 h; response scale: scaled: vehicle 0%, 10 µM genistein 100%; Potency, µM (doses to about 46.1 µM), actives largely listed as activators; 380,000 compounds, 1.1% hits; note: nearly all actives have a fitted effect of over 80% in size
#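 First, MCF7-BRCA1-FFLuc cells (2000/well) attach for 2 h; next, compounds are pin-added and incubated 48 h at 37 °C; finally, luciferase reagent is added and luminescence read after 15 min.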
# Akt phos inh – inhibitors of Akt phosphorylation. 360,000 compounds, 0.32% hits. Neuro2A IGF-stimulated pAkt S473 HTRF, 20 min; active compounds read low. activity change, % for hits at 50 µM; in the data active = activity change below about -80%
#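 Single-point screen (50 µM final compound) in Neuro2A cells stimulated 20 min with 6 nM IGF at 37 deg C. After lysis, Ser473-phosphorylated Akt read by HTRF (ex 330 nm, em 615/665 nm) as the 665/615 ratio.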
# PINK1 expr mod – PINK1 expression modulation. PINK1 immunofluorescence, high-content cytometry, 24 h. Potency, µM (series often up to 76.6 µM), most hits filed as activators. 410,000 compounds, 0.2% hits; active = well fitted activation curve with a large enough effect; cell line not stated here; note: nearly all actives have a fitted effect of over 65% in size
#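 PINK1 protein level read as immunofluorescence by microplate cytometer in a fixed, stained stable cell line after 24 h exposure to five compound concentrations, with CCCP as control.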
# Hits are given with their value; n = inactive; u = inconclusive; x = no result given. Unless noted, calls come from the whole dose curve; as a rule, active = well fitted curve in the direction sought with a large enough effect; inconclusive = small, poorly fitted or top-dose-only effect, or another doubt; inactive = no such curve, though single readings can be large; an effect the other way counts as inactive or inconclusive.
SMILES,TCR act,BRCA1 expr act,Akt phos inh,PINK1 expr mod
CC(C)c1ccc(C2Sc3ccccc3NC3=C2C(=O)c2ccccc23)cc1 (centres undefined),x,x,x,n
Nc1c(-c2ccccc2)cnn1-c1cccc(C(F)(F)F)c1,n,5.01µM,n,n
Cc1ccc(C(=O)NCCc2nnc3n2CCN(Cc2cc(C)cc(C)c2)CC3)cc1,x,x,x,n
O=C(CSc1ccccn1)Nc1ccc2c(c1)CCC2,n,10µM,n,n
COC(=O)c1sc(NC(=O)COc2ccc(C)cc2)nc1C,n,n,n,n
CCN(CC)C(=O)c1ccc(COc2ccccc2Br)o1,n,7.1µM,n,n
CC(C)c1c(C(=O)NCC2(N3CCCCC3)CCCC2)cnn1-c1nccc(-c2ccco2)n1,x,x,x,n
CCN(CC)C(=O)[C@H]1C[C@H](CC(=O)NCC23CC4CC(CC(C4)C2)C3)C(=O)N2CCc3c([nH]c4ccc(Cl)cc34)[C@]12C,n,n,n,u
Cc1ccccc1-c1nnc(SCc2ccccc2F)o1,n,u,n,u
CC(C)(C)OC(=O)N1CCN(/[N+]([O-])=N/Oc2ccc([N+](=O)[O-])cc2[N+](=O)[O-])CC1,x,n,x,n
Cc1cc(-c2cc(F)cc3c2OC(CNC(=O)CCn2cncn2)C3)ccc1F (centres undefined),x,x,x,n
COC(=O)c1ccc(NC(=O)C2CC(=O)N(c3cc(C)ccc3C)C2)cc1 (centres undefined),n,n,-105%,n
COc1ccc(NC(=O)c2ccc(NC(=O)c3ccncc3)cc2)cc1,n,n,n,n
COCc1c(C(=O)N2CCN(C)CC2)cnn1-c1ncc2c(n1)-c1ccccc1CCC2,x,x,x,n
O=[N+]([O-])c1ccc(O/N=[N+](\[O-])N2CCN(c3ccccc3)CC2)c([N+](=O)[O-])c1,x,n,x,n
Cc1cc(C)c(C(=O)NCc2nc(-c3cccc(NC(=O)C4CCCN(C)C4)c3)oc2C)[nH]1 (centres undefined),x,x,x,n
Cc1[nH]c2ccccc2c1C(=O)CN1CCCCC1CCO (centres undefined),n,n,-109%,n
COc1ccc(NC(=O)c2ccc(Oc3ncccn3)cc2)cc1,n,8.9µM,n,n
CCCCCn1cnc2c(sc3nc4c(cc32)CSC(C)(C)C4)c1=O,n,2.2µM,n,n
CS(=O)(=O)Nc1cc(C(=O)N2CCNC(=O)C2)c2c(c1)ncn2CCc1ccccc1,x,x,x,n
COc1ccc(OCCn2c(=O)sc3ccccc32)cc1,n,10µM,n,n
O=C(NCc1nnc2n1CCN(Cc1ccc(C(F)(F)F)cc1)CC2)c1cccc(F)c1,x,x,x,n
CCn1c2ccc(F)cc2c2nnc(NN)nc21,n,n,n,n
Cc1ccc2nc(CNC(=O)c3cc(NC(=O)c4ccccc4)cc4ncn(C5CCCC5)c34)cn2c1,x,x,x,n
FC(F)(F)c1cnc(Oc2ccc(-c3nnco3)cc2)c(Cl)c1,n,n,n,n
SMILES,TCR act,BRCA1 expr act,Akt phos inh,PINK1 expr mod
COc1ccc(NC(=O)c2sccc2C)cn1,n,7.9µM,n,n
COCCN(CCOC)S(=O)(=O)c1ccc(C(=O)NC2CCN(Cc3ccccc3)CC2)cc1,n,n,-113%,n
O=C(CSc1nnc(-c2ccccc2)o1)N1CCCC1,n,n,n,n
CCOC(=O)c1ccc(-n2cc(C(=O)c3cccnc3)nn2)cc1,n,n,n,n
CCOC(=O)N1CCC(NC(=O)c2cnn(-c3ccc(F)cc3F)c2C2CCN(C(=O)OC(C)(C)C)CC2)CC1,x,x,x,n
Cc1ccccc1CN1CCN(Cc2ccccc2C(F)(F)F)CC1,x,n,n,10µM
Cc1ccc2nc(SCC(=O)NCC3Cc4cccc(-c5nc(C)cnc5C)c4O3)[nH]c2c1 (centres undefined),x,x,x,n
COC(=O)NC(NC(=S)Nc1ccc([N+](=O)[O-])cc1)C(Cl)(Cl)Cl (centres undefined),n,n,n,20µM
CN1CCCN(C(=O)[C@@H]2C[C@@H](Sc3nc4ccccc4[nH]3)CN2Cc2ccc(-c3ccccc3)cc2)CC1,x,x,x,n
COc1ccc(-c2nc(SC)n(C(=O)c3ccco3)n2)cc1,n,11.2µM,n,n
c1ccc(Cc2nnc(-c3ccccc3)o2)cc1,n,n,n,n
COc1ccc(-c2c[n+](CC(=O)OC3CC(C)CCC3C(C)C)c3n2CCC3)cc1 (centres undefined),n,n,n,40µM
CCC(CC)C(=O)Nc1ccc2nc(SCC(=O)N3CCCC3)sc2c1,x,x,x,n
O=C(C[n+]1cc(Br)cc2ccccc21)c1ccccc1,n,n,n,39.8µM
CCC(=O)Nc1ccc2c(c1)C(=O)N(C1CCCCC1)C2=O,x,n,n,3.5µM
COC1CCN(C(=O)c2cc(COc3cc(C)ccc3C)on2)CC1,x,n,n,n
Cc1nc2ccc(NC(=O)CS(=O)(=O)c3ccc(F)cc3)cc2s1,n,11.2µM,n,n
CCOC(=O)CNC(=O)CSc1cn(CC(=O)N2CCCCCC2)c2ccccc12,x,x,x,n
CC(C)(C)CC(=O)Nc1cccc(-c2cn3cccnc3n2)c1,n,8.91µM,n,n
